Most compounds without a hit are left out; they make up all but 22% or so of the library.
CHX counter – Cycloheximide Counterscreen for Small Molecule Inhibitors of Shiga Toxin. cell reporter, cycloheximide protein synthesis inhibition counterscreen. max response, %. 300,000 tested, 12% active; in the data active = max response mostly above about 13%, no sharp cut-off; inactive = mostly below about 14%; note: read at 38.3 µM for the half of the compounds with a filed dose; 0% is about no effect
Pf growth 96h – Primary qHTS for delayed death inhibitors of the malarial parasite plastid, 96 hour incubation; Potency, µM (series often up to 28.7 µM), for the others: at the top dose activity change, negative = inhibition, hits mostly inhibitors; 320,000 tested, 6.9% active; P. falciparum luciferase reporter growth, 96 h; note: potency is the fitted concentration of half-maximal effect; % is set by controls: 0 for no effect and ±100 for the full control effect
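Parasite growth measured via integrated firefly luciferase reporter in P. falciparum. Infected erythrocytes at 2% hematocrit, 0.05% parasitemia final were treated 96 hours at 37 C under 5% CO2, and luminescence was read.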
Shiga toxin inh – A qHTS for Small Molecule Inhibitors of Shiga Toxin. Vero cells, Shiga toxin protein synthesis inhibition reporter. inhibition, % at 38.7 µM. 290,000 tested, 9.2% active. AID 2315, 2010; in the data active = inhibition mostly above about 28%, no sharp cut-off; inactive = mostly below about 43%; note: 0% is about no effect
LmPK inhibitor – qHTS Assay for Inhibitors of Leishmania Mexicana Pyruvate Kinase (LmPK); Q27686; purified LmPK, Kinase-Glo ATP luminescence, 1 h; Potency, µM (highest dose often 57.5 µM), inactives show at the top dose activity change, negative = inhibition, most hits filed as inhibitors; 290,000 tested, 0.37% active; AID 1721, 2009; note: potency is the fitted concentration of half-maximal effect; % is set by controls: 0 for no effect and ±100 for the full control effect
Target sequence (Q27686 whole entry, looked up): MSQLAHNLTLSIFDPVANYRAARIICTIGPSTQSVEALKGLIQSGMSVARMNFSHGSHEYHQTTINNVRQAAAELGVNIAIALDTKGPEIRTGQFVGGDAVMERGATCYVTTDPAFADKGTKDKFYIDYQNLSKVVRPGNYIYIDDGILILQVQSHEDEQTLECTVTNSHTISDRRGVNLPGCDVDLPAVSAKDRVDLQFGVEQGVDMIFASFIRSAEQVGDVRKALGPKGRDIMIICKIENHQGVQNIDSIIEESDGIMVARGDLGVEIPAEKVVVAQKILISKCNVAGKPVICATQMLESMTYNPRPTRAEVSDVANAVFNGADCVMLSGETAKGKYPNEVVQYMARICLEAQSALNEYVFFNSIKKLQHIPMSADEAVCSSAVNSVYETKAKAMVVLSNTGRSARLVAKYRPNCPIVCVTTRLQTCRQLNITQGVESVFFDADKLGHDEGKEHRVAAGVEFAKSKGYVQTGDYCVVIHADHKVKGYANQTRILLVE
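Kinase-Glo luminescence read after 1 h RT reaction of 0.1 nM LmPK with 0.5 mM PEP and 0.1 mM ADP. Activity scaled between uninhibited and enzyme-free controls.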
Pf growth 48h – Primary qHTS for delayed death inhibitors of the malarial parasite plastid, 48 hour incubation. P. falciparum luciferase growth in erythrocytes, 48 h. Potency, µM (series often up to 28.7 µM), for inactives: at the top dose activity change, negative = inhibition, actives largely listed as inhibitors. 310,000 tested, 5.9% active. AID 504832, 2011; note: potency is the fitted concentration of half-maximal effect; % is set by controls: 0 for no effect and ±100 for the full control effect
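Firefly luciferase activity from engineered P. falciparum reports growth; inhibitors lower the luminescent signal. Cultures contained 2% hematocrit erythrocytes at 0.1% final parasitemia.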
* marks the source's active call; other numbers are inactive results; ? = inconclusive; · = not tested or not shown; [ ] = another dose, or the depositor's remark. Unless noted, calls come from the whole dose curve; as a rule, active = well fitted inhibition curve with a large enough effect; inconclusive = small, poorly fitted or top-dose-only effect, or another doubt; inactive = no such curve, though single readings can be large or run the other way.

SMILES	CHX counter	Pf growth 96h	Shiga toxin inh	LmPK inhibitor	Pf growth 48h
CC(C)(C)C1c2[nH]c3ccccc3c2CCN1Cc1cccc(OCCO)c1 (stereo not drawn)	11*	?	37	-7%	27%
CCN1C(=NCCc2ccccn2)N[C@@H](c2cccc(F)c2)C(C(=O)OC)=C1C	-2	?	30	-13%	2%
O=C1NN(c2ccccc2)C(=O)/C1=C/c1ccc(Sc2cccc3ccccc23)o1	-3	?	-15	-3%	12%
CC(C)(C)c1csc(NC(=O)c2cccnc2)n1	13*	15µM*	17	-11%	?
CN1C2CCC1C(COC(=O)c1ccccc1)C(O)C2 (stereo not drawn)	-3	1%	5	-8%	?
CC(C)(Cc1cccc(CC(C)(C)C(=O)O)c1)C(=O)O	-2	?	-7	-2%	18%
Cc1cc(C(=O)N/N=C/c2c(C)[nH]n(-c3ccccc3)c2=O)n[nH]1	9	?	-7	-3%	12%
CSCC[C@H](NC(=O)[C@H](CC(C)C)NC(=O)[C@H](Cc1c[nH]c2ccccc12)NC(=O)[C@H](CCC(N)=O)NC(=O)[C@@H](NC(=O)[C@H](Cc1ccccc1)NC(=O)[C@H](CC(=O)O)NC(=O)[C@H](CCC(N)=O)NC(=O)[C@H](C)NC(=O)[C@H](CCCNC(=N)N)NC(=O)[C@H](CCCNC(=N)N)NC(=O)[C@H](CO)NC(=O)[C@H](CC(=O)O)NC(=O)[C@H](CC(C)C)NC(=O)[C@H](Cc1ccc(O)cc1)NC(=O)[C@H](CCCCN)NC(=O)[C@H](CO)NC(=O)[C@H](Cc1ccc(O)cc1)NC(=O)[C@H](CC(=O)O)NC(=O)[C@H](CO)NC(=O)[C@@H](NC(=O)[C@H](Cc1ccccc1)NC(=O)[C@@H](NC(=O)CNC(=O)[C@H](CCC(N)=O)NC(=O)[C@H](CO)NC(=O)[C@@H](N)Cc1cnc[nH]1)[C@@H](C)O)[C@@H](C)O)C(C)C)C(=O)N[C@@H](CC(N)=O)C(=O)N[C@H](C(=O)O)[C@@H](C)O	18	·	-8	·	·
Cc1cc(OCCN2CC2)c2ccccc2n1	1	10µM*	-7	-3%	13µM*
O=C(CC(=O)c1cc(Cl)ccc1O)c1ccccc1	55*	?	74*	4%	?
Cc1nn(-c2cccc([N+](=O)[O-])c2)c(N)c1-c1ccccc1	39*	83%	73*	2%	188%
COc1ccc(-c2nnnn2CCc2ccccc2)cc1	19*	12%	23	3%	21%
COc1ccc(CCNC(=O)c2cc(S(=O)(=O)N3CCCCCC3)ccc2OC)cc1OC	·	13µM*	·	·	?
COc1ccc2[nH]c(=O)c(CN(CCO)C(=O)c3cccs3)cc2c1	16	219%	3	-5%	0%
Cc1cc(C(=O)Cn2ncc(Cl)c(Cl)c2=O)c(C)n1CC(F)(F)F	24*	?	22	2%	5%
CCc1ccc(NC(=S)NC(=O)CC(C)C)cc1	70*	110%	19*	-8%	0%
Cc1c(C(=O)NCCO)[n+](=O)c2ccccc2n1[O-]	·	-30%	·	·	-8%
COc1ccc(C2=Nn3c(nnc3-c3ccccc3O)SC2)cc1OC	7	·	-1	·	·
CCCS(=O)(=O)c1c(S(=O)(=O)CCC)c2cnccn2c1C(=O)c1ccc(OC)cc1	1	?	8	4%	10µM*
O=C(CN1CCC(n2nnc3cc(C(F)(F)F)ccc32)CC1)Nc1ccc2c(c1)OCCO2	46*	11%	91	6%	12µM*
O=C(NN=C1CCCCCC1)NC1CCCCC1	30*	?	51*	0%	1%
CC1(c2nnc(-c3ccc(F)cc3)o2)CC(c2ccccc2)=NO1 (stereo not drawn)	-3	38%	-2	2%	52%
COc1ccc(N2CCN(CCCNS(=O)(=O)c3c(C)noc3/C=C/N(C)C)CC2)cc1	-1	?	15	1%	2.9µM*
CCOc1c(N2CCOCC2)c(=O)c1=O	-1	-8%	-7	0%	6%
O=c1ccc2ccc(OCCOc3cccc(Cl)c3)cc2o1	24*	31%	66*	-6%	45%
SMILES	CHX counter	Pf growth 96h	Shiga toxin inh	LmPK inhibitor	Pf growth 48h
CC1CC(C)(C)NC(=S)N1CCC(=O)Nc1ccc2c(c1)OCCO2 (stereo not drawn)	13	1.5µM*	-10	-2%	-21%
Cc1csc(SCC(=O)NC(=O)NC2CCCC2)n1	1	38%[5.75 µM]	35	4%	7%
Cc1nc2ccccc2c(=O)n1/N=C/c1ccc(O)cc1	1	53%	17	7%	-6%
O=C(CSc1nnnn1-c1cccc2ccccc12)NC(C(=O)O)(c1ccccc1)c1ccccc1	4	-84%	-16	7%	48%
Cc1nc(-c2ccc(NC(=O)Cc3ccccc3)cc2)cs1	43*	-2%	87*	2%	72%
Cc1ccn(CCC(=O)Nc2ccc3c(c2)OCO3)n1	24*	-6%	73*	4%	-11%
FC(F)C(F)(F)C(F)(F)C(F)(F)c1cc(-c2ccccc2)n[nH]1	22*	1%	73	7%	18%
O=C(O)C1CCN(S(=O)(=O)c2ccc(N3CCOCC3)c([N+](=O)[O-])c2)CC1	8	0%	-8	5%	22%
CC1CCCCN1CCCNC(=O)CN1C(=O)c2cccnc2Oc2ccccc21 (stereo not drawn)	-2	?	-2	0%	-6%
Cc1cc2nc3c(=O)[nH]c(=O)nc-3n(CC(O)C(O)C(O)CO)c2cc1C (stereo not drawn)	·	7.6µM*	·	·	13µM*
CC1CN(C(=O)C2(C)CC2(Cl)Cl)CC(C)O1 (stereo not drawn)	-4	?	-8	-3%	-3%
CC1CCCCN1C(=O)Cn1c(=O)oc2cc(S(=O)(=O)N3CCCC3)ccc21 (stereo not drawn)	3	?	6	-1%	-9%
CCOC(=O)CN(Cc1sccc1C)C(=O)Nc1cccc(OC)c1	12*	33%	48*	4%	46%
CC1CCN(C(=O)CSc2nnc(-c3ccccc3F)o2)CC1	15	29%	56*	1%	22%
COc1ccc(Nc2nc(N3CCOCC3)nc(N3CCOCC3)n2)cc1	-1	-21%	-15	14%	0%
CCN1C(=O)C(=O)N(CC(=O)NC(C)CCc2ccccc2)C1=O (stereo not drawn)	·	-13%	·	·	-29%
Cc1cc(C)n(-c2cccc(F)n2)n1	-2	19%	-15	6%	4%
CN(CCCN1CCOCC1)C(=O)c1cc(COc2ccc(F)cc2F)on1	8	?	16	5%	-14%
COc1ccc(C(=O)Nc2cc(OC)cc(OC)c2)cc1	40*	·	65*	14µM*	90%
CCOc1ccccc1/C=C(/NC(=O)c1ccccc1)C(=O)N1CCCCC1	11	98%	9	-4%	?
CCN(CC)C(=O)CN(c1cc2c(cc1OC)oc1ccccc12)S(=O)(=O)c1ccc(C)cc1	7	·	-9	4%	12µM*
O=C(CNc1ccccc1)N/N=C/c1ccc2c(c1)OCO2	20*	24%	29*	4%	11%
Brc1ccc(-c2cn3c(n2)SCC3)cc1	35*	-14%	100*	0%	197%
COc1ccc(CCN(C)c2ncnc3sccc23)cc1OC	-2	4%	-12	7%	-5%
Cc1ccc(/C=C/c2onc(C)c2S(=O)(=O)N2CCC(C(=O)NC(C)(C)C)CC2)cc1	-2	?	18	5%	?
O=C1/C(=C/c2cccc(F)c2)Oc2cc(O)ccc21	22*	32%	40*	2%	24%
COc1ccccc1N1CCN(C(=O)c2ccc(Cl)c(S(=O)(=O)N3CCOCC3)c2)CC1	-1	10%	3	-2%	?
COc1ccc2nc(SC(C)C(=O)NC3CCCCC3)[nH]c2c1 (stereo not drawn)	·	?	·	·	-14%
COC1CCCN(C(=O)c2cccc(OC3CCN(S(C)(=O)=O)CC3)c2)C1 (stereo not drawn)	1	?	-3	0%	32%
CCS(=O)(=O)N1Cc2ccccc2CC1C(=O)NC(C)C12CC3CC(CC(C3)C1)C2 (stereo not drawn)	-1	·	-2	0%	0%

Compound activity deposited in PubChem by National Center for Advancing Translational Sciences (NCATS).
